Hits are enriched below; roughly 27% of the tested compounds scored in any of these assays.
sEH act: soluble epoxide hydrolase (human) activation; activation, % at 2 µM; purified human sEH enzymatic activity, activator screen; hit rate 0.04% among 91,000; P34913; in the data active = activation above about 37%
Target sequence (P34913 whole entry, looked up): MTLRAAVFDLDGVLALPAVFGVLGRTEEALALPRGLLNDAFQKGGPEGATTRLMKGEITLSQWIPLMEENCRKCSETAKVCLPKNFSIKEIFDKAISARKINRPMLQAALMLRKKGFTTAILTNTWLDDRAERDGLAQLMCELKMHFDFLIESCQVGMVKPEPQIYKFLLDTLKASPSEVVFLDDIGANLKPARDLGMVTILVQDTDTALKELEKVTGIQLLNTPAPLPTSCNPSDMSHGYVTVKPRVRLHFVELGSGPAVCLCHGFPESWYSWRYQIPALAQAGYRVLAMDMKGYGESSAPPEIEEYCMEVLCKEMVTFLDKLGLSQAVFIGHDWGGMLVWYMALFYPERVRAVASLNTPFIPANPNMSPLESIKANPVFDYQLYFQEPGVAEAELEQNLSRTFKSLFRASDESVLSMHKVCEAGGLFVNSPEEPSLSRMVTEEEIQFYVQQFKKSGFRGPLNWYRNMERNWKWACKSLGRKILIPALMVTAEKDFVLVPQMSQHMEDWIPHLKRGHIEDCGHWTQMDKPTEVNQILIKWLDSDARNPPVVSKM
sEH inhibitor: soluble epoxide hydrolase (human) inhibition. P34913. inhibition, % at 2 µM. recombinant human sEH enzymatic activity assay. hit rate 0.34% among 91,000; in the data active = inhibition above about 80%
CYP2C9 activ: activators of human CYP2C9; P11712; recombinant CYP2C9, luciferin-H conversion, luminescence; active compounds read high; factor 1 = untreated enzyme, 0 = blocked; activation factor at 5 µM; hit rate 1.4% among 96,000; AID 1024;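 active = activation factor of 2 or more for CYP2C9 at a 5 µM dose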
CYP2C19 act: cytochrome P450 2C19 (human) activation | recombinant CYP2C19, luciferin-H EGE luminescence; active compounds read high; 0 = fully inhibited enzyme, 1 = untreated enzyme | activation factor at 5 µM | 96,000 tested, under 10 active;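 active = activation factor of at least 2 at 5 µM in the primary screen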
CYP2C9 inhib: blocks human cytochrome P450 2C9. P11712. CYP2C9 Supersomes, luciferin-H conversion, luminescence. inhibition, % at 5 µM. hit rate 20% among 96,000. AID 777;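 active = blocking of liver enzyme CYP2C9 beyond about 50% at 5 µM, limit read from the data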
CYP2C19 inhib: human CYP2C19 inhibition; hit rate 21% among 96,000; AID 778; CYP2C19 Supersomes, luciferin-H EGE luminescence, 30 min; inhibition, % at 5 µM; P33261;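 active = CYP2C19 inhibition above a set limit at 5 µM in the primary screen, cut at about 50% in these data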
Numbers stand for hits.

Screening c1coc(-c2nc(-c3ccco3)c(-c3ccco3)nc2-c2ccco2)c1 returned CYP2C9 activ inactive, CYP2C19 act inactive, CYP2C9 inhib inactive and CYP2C19 inhib inactive.
`Cc1cccc(OCc2nnc(SCC(=O)N3CCc4ccccc43)n2C)c1` gave CYP2C9 activ inactive, CYP2C19 act inactive, CYP2C9 inhib inactive and CYP2C19 inhib inactive.
Screening Cc1ccc(S(=O)(=O)Nc2cc(C(=O)O)ccc2N2CCCCC2)cc1 returned sEH act inactive, sEH inhibitor inactive, CYP2C9 activ inactive, CYP2C19 act inactive, CYP2C9 inhib inactive and CYP2C19 inhib inactive.
For O=C(CN1CCN(S(=O)(=O)c2ccc(Br)cc2)CC1)Nc1ccc(F)cc1 the results were sEH act inactive, sEH inhibitor inactive, CYP2C9 activ inactive, CYP2C19 act inactive, CYP2C9 inhib inactive and CYP2C19 inhib inactive.
CCCCCCC(=O)NC(Nc1ccc(S(N)(=O)=O)cc1)C(Cl)(Cl)Cl (stereo not given) was read as sEH act inactive, sEH inhibitor inactive, CYP2C9 activ inactive, CYP2C19 act inactive, CYP2C9 inhib 53 and CYP2C19 inhib inactive.
`Cc1ccc(NS(=O)(=O)c2cccc(C(=O)N3CCOCC3)c2)cc1` gave sEH act inactive, sEH inhibitor inactive, CYP2C9 activ inactive, CYP2C19 act inactive, CYP2C9 inhib inactive and CYP2C19 inhib 72.
`COc1ccc(/C(C)=N/NC(=O)c2ccc(N(C)C)cc2)cc1` gave sEH act inactive, sEH inhibitor inactive, CYP2C9 activ inactive, CYP2C19 act inactive, CYP2C9 inhib inactive and CYP2C19 inhib inactive.
Screening CN(C1CCCCC1)S(=O)(=O)c1ccc(Cl)c(C(=O)O)c1 returned CYP2C9 activ inactive, CYP2C19 act inactive, CYP2C9 inhib inactive and CYP2C19 inhib inactive.
Screening O=C(CSc1nnc(CNc2ccc(Cl)cc2)n1Cc1ccccc1)NCc1ccco1 returned CYP2C9 activ inactive, CYP2C19 act inactive, CYP2C9 inhib inactive and CYP2C19 inhib inactive.
COc1ccc2c(c1)c(C(=O)CN1CCN(C(=O)c3ccco3)CC1)c(C)n2C was read as CYP2C9 activ inactive, CYP2C19 act inactive, CYP2C9 inhib inactive and CYP2C19 inhib 57.
O=C(OCCN=C1NS(=O)(=O)c2ccccc21)c1cccnc1 was read as sEH act inactive, sEH inhibitor inactive, CYP2C9 activ inactive, CYP2C19 act inactive, CYP2C9 inhib inactive and CYP2C19 inhib inactive.
Cc1ccc2nsnc2c1S(=O)(=O)N1CCN(CCc2ccccc2)CC1 was read as sEH act inactive, sEH inhibitor inactive, CYP2C9 activ inactive, CYP2C19 act inactive, CYP2C9 inhib inactive and CYP2C19 inhib 91.5.
`CCOC(=O)C1CCCN(Cc2nc(N)nc(Nc3ccc(OC)cc3)n2)C1` (stereo not given) gave sEH act inactive, sEH inhibitor inactive, CYP2C9 activ inactive, CYP2C19 act inactive, CYP2C9 inhib inactive and CYP2C19 inhib inactive.
For C=CCn1c(NCCO)nc2sc3c(c2c1=O)CCC3 the results were CYP2C9 activ inactive, CYP2C19 act inactive, CYP2C9 inhib inactive and CYP2C19 inhib inactive.
Screening O=C(COc1ccccc1)N1CCN(S(=O)(=O)c2cccs2)CC1 returned CYP2C9 activ inactive, CYP2C19 act inactive, CYP2C9 inhib inactive and CYP2C19 inhib 64.2.
CC(Nc1cccc2ccccc12)C(=O)N/N=C/c1ccccn1 (stereo not given) was read as sEH act inactive, sEH inhibitor inactive, CYP2C9 activ inactive, CYP2C19 act inactive, CYP2C9 inhib inactive and CYP2C19 inhib 86.0.
For COc1ccc(C)cc1S(=O)(=O)Nc1cccc(SC)c1 the results were sEH act inactive, sEH inhibitor inactive, CYP2C9 activ inactive, CYP2C19 act inactive, CYP2C9 inhib inactive and CYP2C19 inhib inactive.
`O=C(NC1CCCCC1)C(c1ccco1)N(Cc1ccco1)C(=O)c1ccco1` (stereo not given) gave CYP2C9 activ inactive, CYP2C19 act inactive, CYP2C9 inhib 63 and CYP2C19 inhib 65.
Screening CCc1ccc2[nH]c(=O)c(C(c3nnnn3CCOC)N3CCN(c4ccccc4)CC3)cc2c1 (stereo not given) returned sEH act inactive, sEH inhibitor inactive, CYP2C9 activ inactive, CYP2C19 act inactive, CYP2C9 inhib 69 and CYP2C19 inhib inactive.
Screening O=C(O)C1CCC(CNCc2cccnc2)CC1 (stereo not given) returned sEH act inactive and sEH inhibitor inactive.
